HPGD block = blocks human HPGD enzyme activity. P15428. 150,000 tested, 4.3% active. AID 894. purified HPGD, NADH fluorescence kinetic, PGE2 substrate. Potency, µM, inactives show at the top dose activity change, negative = inhibition, hits mostly inhibitors; active = well fitted inhibition curve with a large enough effect, not every such curve was filed as active; inconclusive = small, poorly fitted or top-dose-only effect, or another doubt; inactive = no such curve, though single readings can be large or run the other way; note: potency is the fitted concentration of half-maximal effect
Target sequence (P15428 whole entry, looked up): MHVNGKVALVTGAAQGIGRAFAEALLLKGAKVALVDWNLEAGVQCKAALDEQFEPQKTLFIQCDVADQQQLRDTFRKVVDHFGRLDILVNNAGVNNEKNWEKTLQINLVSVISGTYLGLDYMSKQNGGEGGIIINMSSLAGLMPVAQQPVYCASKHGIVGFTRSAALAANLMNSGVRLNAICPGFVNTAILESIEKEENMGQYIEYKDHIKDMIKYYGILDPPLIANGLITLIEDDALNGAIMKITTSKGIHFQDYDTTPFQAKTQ
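NADH formation kinetics: reaction with 30 uM PGE2 and 1 mM NAD+ (final), 20 nM enzyme, Tris-HCl pH 8 with Tween 20, after 15 min compound preincubation at room temperature. Fluorescence change, last versus first of five reads.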
IMPase inh = membrane-permeable compound that blocks inositol monophosphatase. CHO-M1 cells, IP1 accumulation, HTRF TR-FRET ratio. AID 901. 120,000 tested, under 10 active. P97697. inhibition (IP1 accumulation), % at 46.1 µM; active = well fitted curve in the direction sought with a large enough effect in the signal ratio, not every such curve was filed as active; inconclusive = small, poorly fitted or top-dose-only effect, or a change in a side signal; inactive = no such curve, though single readings can be large or run the other way; the % refers to the signal ratio;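 note: cells stimulated with carbachol in lithium chloride buffer; plate controls were DMSO basal wells for no effect and reference inhibitor wells for full effect; higher means more IMPase inhibition seen as more IP1 and lower FRET ratio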
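Carbachol-driven Gq signalling in CHO-M1 cells (2000/well) generates IP1. Compounds that block IMPase raise IP1 and so reduce the FRET signal from Eu-anti-IP1 and d2-IP1 after a 10 min room-temperature lysis.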
PNC assembly inh = blocks assembly of the perinucleolar compartment. PC3M PTB-GFP, PNC prevalence imaging, 16 h; hits give low values. activity change (PNC), negative = inhibition, % at 10 µM. 140,000 tested, 3.1% active. AID 2417;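 active = readout at or below -70, meaning at least 70% loss of cells showing the perinucleolar compartment, a nuclear body marking cancer cells; inconclusive = readout between -30 and a set limit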;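 note: plate controls were DMSO wells for no effect and camptothecin positive control wells for full effect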
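PC3M cells stably expressing PTB-GFP, 750–1000 cells/well, treated 16 h at 37 °C with compound (23 nl of library stock), in duplicate. After paraformaldehyde fixation and Hoechst stain, imaged at 20x; PNC prevalence scored by image analysis.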
IMPase Li cell = cell-permeable IMPase inhibitors with lithium potentiation; CHO-M1 cells, IP1 TR-FRET (IP-One), carbachol + lithium; Potency, µM (doses to about 59.4 µM), for inactives: at the top dose activity, negative = IMPase inhibition, usual class: inhibitors; 210,000 tested, 0.35% active;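 note: IP1 builds up when IMPase is blocked and the TR-FRET signal falls; potency is the fitted concentration of half-maximal effect; plate controls were basal vehicle for no effect and high inhibitor control for full effect; nearly all actives have a fitted effect of over 50% in size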
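CHO-M1, 2000 cells/well, 16–30 h culture; cpd + low Li+, 30 min 37C; lysis with d2-IP1/Eu-anti-IP1 Ab, 10 min RT; TR-FRET 665/620 ratio and 620 channel; AC50 via Hill.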
ALDH1A1 inh = blocks purified human ALDH1A1 activity | Purified ALDH1A1, NADH fluorescence, propionaldehyde substrate | P00352 | Potency, µM (doses to about 75.3 µM), inactives show top-dose activity, negative = inhibition, hits mostly inhibitors | 220,000 tested, 7.3% active; active = well fitted inhibition curve with a large enough effect, not every such curve was filed as active; inconclusive = small, poorly fitted or top-dose-only effect, or another doubt; inactive = no such curve, though single readings can be large or run the other way;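 note: potency is the fitted concentration of half-maximal effect; plate controls were no enzyme wells and a reference inhibitor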
NPSR antagonist = neuropeptide S receptor (human) antagonism, cAMP; Q6W5P4; CHO-NPSR cells, cAMP TR-FRET, antagonist mode; Potency, µM (titrated, usually from 38.3 µM), inactives show at the highest dose activity change, negative = inhibition, actives largely listed as inhibitors; 220,000 tested, 1% active; AID 1461; note: potency is the fitted concentration of half-maximal effect; nearly all actives have a fitted effect of over 50% in size
Target sequence (Q6W5P4 whole entry, looked up): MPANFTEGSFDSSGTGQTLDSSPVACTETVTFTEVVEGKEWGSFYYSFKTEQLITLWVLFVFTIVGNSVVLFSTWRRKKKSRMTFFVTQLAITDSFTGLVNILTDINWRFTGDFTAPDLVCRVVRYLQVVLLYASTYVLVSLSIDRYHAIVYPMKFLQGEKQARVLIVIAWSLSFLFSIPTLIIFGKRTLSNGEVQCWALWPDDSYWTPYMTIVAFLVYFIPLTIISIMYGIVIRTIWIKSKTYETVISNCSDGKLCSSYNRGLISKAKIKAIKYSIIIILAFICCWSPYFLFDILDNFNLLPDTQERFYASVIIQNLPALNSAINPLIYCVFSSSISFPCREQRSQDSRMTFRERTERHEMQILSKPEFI
* = called active by the depositor; ? = inconclusive; . = no result shown; [ ] = another dose, or the depositor's remark. A selection: hits, their analogues and other compounds. The true share with any hit is near 11%. Unless noted, calls come from the whole dose curve; as a rule, active = well fitted curve in the direction sought with a large enough effect; inconclusive = small, poorly fitted or top-dose-only effect, or another doubt; inactive = no such curve, though single readings can be large; an effect the other way counts as inactive or inconclusive. Unless noted, % is set by controls: 0 for no effect and ±100 for the full control effect.

SMILES | HPGD block | IMPase inh | PNC assembly inh | IMPase Li cell | ALDH1A1 inh | NPSR antagonist
Cc1cnn(C(=S)NCCc2ccccc2)c1 | -19% | -4 | 30 | 17%[38.3 µM] | ? | -12%[46.1 µM]
COCCn1nnnc1CN1CCC(Cc2ccccc2)CC1 | -9% | -11 | -100* | 2% | -13% | 10%[46.1 µM]
CN(C)S(=O)(=O)c1ccc(Cl)c(NC(=O)COC(=O)c2ccc3c(c2)NC(=O)CS3)c1 | . | . | . | . | 3.5µM* | 16%
COc1cc2c(cc1NC(=O)c1ccccc1F)CCCC2 | -12% | . | ? | 12% | -8% | -16%
COc1ccc(Oc2c(C=O)c3ccccc3n2C)cc1 | 32µM* | ? | 100 | -1%[38.3 µM] | -7% | -18%[46.1 µM]
N#C/C(=N\Nc1cccc(Cl)c1)C(=O)c1ccccc1 | -17% | 1 | ? | 13%[38.3 µM] | 2% | 0%[46.1 µM]
COc1ccccc1NC(=O)N(Cc1ccco1)Cc1cc2c(C)ccc(C)c2[nH]c1=O | -13% | -10 | 28 | 18% | 18µM* | -18%
N#Cc1c(-c2ccc(Br)cc2)nc2n(c1=O)CCCS2 | 28µM* | 2 | ? | 8.9µM* | 35µM* | -23%[46.1 µM]
O=C(Nc1nc2ccccc2s1)c1ccc(N2CCCCC2)c([N+](=O)[O-])c1 | -6% | . | 80 | 8% | 11µM* | -17%
CCOc1cc(C2CC(=O)Nc3cc(C)c(C)cc32)ccc1O (stereo not drawn) | -2% | 1 | -139* | 8%[38.3 µM] | 5% | -15%[46.1 µM]
CCNC(=S)N(Cc1cc2cccc(C)c2[nH]c1=O)C1CCCC1 | -23% | 9 | -119* | -4% | ? | -9%
CC(C)(C)NC(=O)COC(=O)c1ccccc1Nc1ccc(SC(F)F)cc1 | ? | . | 11 | 5% | ? | -45%
Cn1c(=Nc2ccccc2)sc2ccccc21 | -29% | 2 | 3 | 25%[38.3 µM] | -4% | -17%[46.1 µM]
CCOc1ccccc1-c1cc(C(=O)N/N=C/c2ccc(O)c(OC)c2)c2ccccc2n1 | -10% | . | 5 | 9% | -12% | -7%
O=S(=O)(Nc1ccc(Cc2ccncc2)cc1)c1ccc(Cl)c(Cl)c1 | -5% | 19 | 2 | 29%[38.3 µM] | 8% | -29%[46.1 µM]
Cc1cc(C)c(NC(=O)CN2C(=O)NC3(CCCCC3)C2=O)c(Cl)c1 | -4% | -5 | -13 | -3%[38.3 µM] | -2% | 12%[46.1 µM]
COc1ccccc1-c1nc(-c2ccc(C)nc2OC)no1 | -17% | -6 | -98* | 6% | ? | 15%[46.1 µM]
O=C(Cc1coc2ccc3ccccc3c12)N1CCCC1 | 13µM* | 4 | 3 | 26%[38.3 µM] | ? | -3%[46.1 µM]
CCOC(=O)C1(CC2CCCCO2)CCN(S(=O)(=O)c2ccccc2)CC1 (stereo not drawn) | . | . | . | 12% | ? | 16%
Fc1ccc(C2=CSC3=NCCN23)cc1 | . | . | . | 2% | 0% | 4%
COc1c(O)cc2c(=O)oc3c(OC)c(O)cc4c(=O)oc1c2c34 | 5µM* | . | . | 37% | ? | .
COc1cc(/C=C(/C#N)C(=O)Nc2ccc(Cl)cc2)ccc1Oc1nc(Cl)ncc1F | . | . | . | . | . | -25%
CS(=O)(=O)Nc1cccc(-c2nc(NCc3ccccc3)c3ccccc3n2)c1 | . | . | . | 25% | 25µM* | .
O=C(CCc1ccc(S(=O)(=O)NC2CCCCC2)cc1)NCc1cccnc1 | . | . | . | 0% | 13µM* | 27%
COc1ncc2nc(C)c(=O)n(CCc3ccccc3)c2n1 | . | . | . | 6% | ? | .
SMILES | HPGD block | IMPase inh | PNC assembly inh | IMPase Li cell | ALDH1A1 inh | NPSR antagonist
Cc1cccc(NC(=O)CSc2nc(-c3ccccc3)c(C#N)c(=O)[nH]2)c1C | -15% | ? | 32 | 10µM* | -9% | 1%[46.1 µM]
CCCCC(c1nnnn1CCOC)N1CCN(C)CC1 (stereo not drawn) | -1% | 21 | -24 | -2% | -6% | 10%[46.1 µM]
CCC(c1nnnn1CCOC)N(Cc1cc2c(C)cc(C)cc2[nH]c1=O)CC1CCCO1 (stereo not drawn) | -3% | 0 | 34 | -12%[38.3 µM] | 11µM* | -20%[46.1 µM]
O=C(O)c1ccccc1C(=O)NCC(O)c1ccccc1 (stereo not drawn) | . | . | . | . | -5% | -13%
CCCCOCCCNC(=O)c1ccc2c(c1)OCO2 | 25µM* | 8 | 13 | -16%[38.3 µM] | -1% | -3%[46.1 µM]
CCCN1C(=O)SC(CC(=O)Nc2ccccc2)C1=O (stereo not drawn) | -3% | 0 | 38 | -11%[38.3 µM] | 20µM* | -6%[46.1 µM]
CCN(CC)CCCNc1nc2ccccc2[nH]1 | -2% | 1 | -22 | 2%[38.3 µM] | 6% | -5%[46.1 µM]
CC(=O)NC1=NN(C(C)=O)C2(S1)C(=O)N(CC(C)C)c1ccc(C)cc12 (stereo not drawn) | . | . | . | . | . | 9%
O=C(CCl)NCCN1C(=O)S/C(=C\c2cccnc2)C1=O | . | . | . | 12% | 1.6µM* | -28%
O=C(NCc1nc2ccccc2[nH]1)c1ccco1 | -4% | -7 | -98* | -9%[38.3 µM] | 2% | 0%[46.1 µM]
O=[N+]([O-])c1ccc(-n2nncc2-c2ccc(Cl)cc2)cc1 | -9% | -1 | -12 | 19%[38.3 µM] | 3% | -11%[46.1 µM]
COc1ccc(Cl)cc1NC(=O)CSc1nnc(Cc2cccn2C)n1-c1ccc(F)cc1 | -3% | -3 | -85* | 1% | -2% | -52%
CCCCN(C(=O)c1ccc2c(c1)OCO2)c1ccccc1 | . | . | . | 24% | 14µM* | 45%
CCCC(=O)Nc1ccc(Cl)c(NC(=O)c2cccc(OC)c2)c1 | . | . | . | 9% | 2.8µM* | -7%
Cn1c(=O)c(=O)n(C)c2cc(S(=O)(=O)N3CCN(Cc4ccccc4)CC3)ccc21 | -8% | 5 | 28 | -2%[38.3 µM] | 1% | ?
O=C(NCC(c1cccs1)N1CCOCC1)c1cc(-c2ccc(F)cc2)nc2ccccc12 (stereo not drawn) | . | . | . | 20% | ? | -45%
Oc1ccccc1C=NC1=NN(c2cccc(C(F)(F)F)c2)CC1 | -20% | 1 | -15 | 18% | 22µM* | 0%[46.1 µM]
Cc1cccc(CCN(CC(=O)NC2CCCCC2)C(=O)c2csnn2)c1 | . | . | . | 10% | -5% | -10%
Clc1cccc(-c2ccc(C=Nc3ccc(N4CCOCC4)cc3)o2)c1Cl | . | . | . | 0% | 10µM* | 2%
CCCC(=O)OCCNc1cc(SCc2ccco2)c2nonc2c1[N+](=O)[O-] | ? | 19 | 13 | 12% | 4.5µM* | -1%[46.1 µM]
COc1ccc(CCNC(=O)C2CCN(S(C)(=O)=O)CC2)cc1OC | 0% | -5[1.84 µM] | -10 | 12%[38.3 µM] | 9% | -7%[46.1 µM]
O=c1c2ccccc2[nH]c(=S)n1CCC1=CCCCC1 | -1% | . | 6 | -8% | 7% | -8%
CCOc1cc(-c2c(C#N)c(N)nc3c2CCCC3)ccc1O | ? | 2 | -114* | 2%[38.3 µM] | ? | -14%[46.1 µM]
